What all share (experiment): yeast three-hybrid, YBZ-1, SC-Leu-His + 0.5 mM 3-AT, 4 days
Common to all, as to settings: tags: N-Gal4 AD-HA kept; label: inside an RPR1-promoter hybrid RNA with tandem MS2 sites; ssRNA

One assay has as its target PUM1 PUF domain R5-GAR (Homo sapiens, UniProt Q14671 828-1176, C1007G;R1008A;Q1011R). Put shortly: (§1)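 The interaction score is the log change in how often each variant appears, from input to selection. Frequencies came from PCR-amplified, Illumina-sequenced repeat regions of Pumilio-1 PUF domain libraries grown in strain YBZ-1 (LexA–MS2 coat fusion, HIS3 reporter) alongside matching RNA elements. Input plates were SC-Leu and selection plates were SC-Leu-His + 0.5 mM 3-AT, each for four days, and the log2 calculation used a pseudocount of 1 where a variant was absent.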

In the next assay the target is PUM1 PUF domain R2-TFG (Homo sapiens, UniProt Q14671 828-1176, N899T;Y900F;Q903G). The procedure, abridged: as §1
In a further assay the target is PUM1 PUF domain R1-SKS (Homo sapiens, UniProt Q14671 828-1176, R864K;Q867S). The procedure, abridged:
as §1

A further assay addresses PUM1 PUF domain R8-TYN (Homo sapiens, UniProt Q14671 828-1176, N1122T;Q1126N). The procedure, abridged: as §1
Another assay addresses PUM1 PUF domain R3-DHS (Homo sapiens, UniProt Q14671 828-1176, C935D;R936H;Q939S). The procedure, abridged:
as §1

Another assay addresses PUM1 PUF domain R4-TPT (Homo sapiens, UniProt Q14671 828-1176, N971T;H972P;Q975T). The procedure, abridged:
as §1

In another assay the target is PUM1 PUF domain R8-RYT (Homo sapiens, UniProt Q14671 828-1176, N1122R;Q1126T). The procedure, abridged:
as §1

For the next assay, the target named is PUM1 PUF domain R4-CGC (Homo sapiens, UniProt Q14671 828-1176, N971C;H972G;Q975C). The procedure, abridged:
as §1

Another assay deals with PUM1 PUF domain R4-GQR (Homo sapiens, UniProt Q14671 828-1176, N971G;H972Q;Q975R). Put shortly: as §1
A further assay concerns the target T1, PUM1 PUF domain R6-AWS (Homo sapiens, UniProt Q14671 828-1176, N1043A;Y1044W;Q1047S).
T1 sequence: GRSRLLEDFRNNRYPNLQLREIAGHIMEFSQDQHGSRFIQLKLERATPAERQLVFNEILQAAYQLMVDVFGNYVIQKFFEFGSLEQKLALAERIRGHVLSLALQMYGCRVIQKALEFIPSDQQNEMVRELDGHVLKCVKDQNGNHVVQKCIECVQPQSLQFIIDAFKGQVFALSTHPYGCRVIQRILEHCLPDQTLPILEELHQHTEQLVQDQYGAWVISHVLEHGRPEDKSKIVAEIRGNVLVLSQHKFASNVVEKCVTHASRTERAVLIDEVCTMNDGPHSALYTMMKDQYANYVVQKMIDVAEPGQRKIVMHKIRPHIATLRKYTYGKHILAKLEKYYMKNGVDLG
The procedure, abridged:
as §1

Consider “GGCUAGAACUAGUGGAUCCCCCGGCGCCCGGCGGCUCGAGCCCGGGUAAGUGUCAAUAGUCUGCAUGCCGCCGGGCGCCAUGCCUGCAGGUCGACUCUAGAAAACAUG”, for which the binding signal in the assay with PUM1 PUF domain R5-GAR is 5.42 log2 enrichment (interaction score).

Consider “GGCUAGAACUAGUGGAUCCCCCGGCGCCCGGCGGCUCGAGCCCGGGUAAGUGUAAAAAGUCUGCAUGCCGCCGGGCGCCAUGCCUGCAGGUCGACUCUAGAAAACAUG”, for which, in the assay with PUM1 PUF domain R2-TFG, the binding signal is 4.09 log2 enrichment (interaction score).

As for “GGCUAGAACUAGUGGAUCCCCCGGCGCCCGGCGGCUCGAGCCCGGGUAAGUGUAAAUCGUCUGCAUGCCGCCGGGCGCCAUGCCUGCAGGUCGACUCUAGAAAACAUG”, in the assay with PUM1 PUF domain R1-SKS, the binding signal was 1.17 log2 enrichment (interaction score).

Take “GGCUAGAACUAGUGGAUCCCCCGGCGCCCGGCGGCUCGAGCCCGGGUAAGCGUAAAUAGUCUGCAUGCCGCCGGGCGCCAUGCCUGCAGGUCGACUCUAGAAAACAUG”: the binding signal with PUM1 PUF domain R8-TYN was 2.62 log2 enrichment (interaction score).

Turning to “GGCUAGAACUAGUGGAUCCCCCGGCGCCCGGCGGCUCGAGCCCGGGUAAGUGUAAAUAGUCUGCAUGCCGCCGGGCGCCAUGCCUGCAGGUCGACUCUAGAAAACAUG”, the binding signal with PUM1 PUF domain R3-DHS is 3.1 log2 enrichment (interaction score); with PUM1 PUF domain R5-GAR, 1.64 log2 enrichment (interaction score); with PUM1 PUF domain R4-TPT, 2.59 log2 enrichment (interaction score); in the assay with PUM1 PUF domain R8-RYT it was 2.86 log2 enrichment (interaction score); in the assay with PUM1 PUF domain R4-CGC, 3.48 log2 enrichment (interaction score).

In the case of “GGCUAGAACUAGUGGAUCCCCCGGCGCCCGGCGGCUCGAGCCCGGGUAAGUGUAAAUUGUCUGCAUGCCGCCGGGCGCCAUGCCUGCAGGUCGACUCUAGAAAACAUG”, the binding signal with PUM1 PUF domain R1-SKS was 2.64 log2 enrichment (interaction score).

Regarding “GGCUAGAACUAGUGGAUCCCCCGGCGCCCGGCGGCUCGAGCCCGGGUAAGUGUACAUAGUCUGCAUGCCGCCGGGCGCCAUGCCUGCAGGUCGACUCUAGAAAACAUG”, the binding signal in the assay with PUM1 PUF domain R4-TPT was 3.15 log2 enrichment (interaction score); with PUM1 PUF domain R4-GQR, 2.32 log2 enrichment (interaction score).

Take “GGCUAGAACUAGUGGAUCCCCCGGCGCCCGGCGGCUCGAGCCCGGGUAAGUGAAAAUAGUCUGCAUGCCGCCGGGCGCCAUGCCUGCAGGUCGACUCUAGAAAACAUG”: in the assay with PUM1 PUF domain R6-AWS, the binding signal is 5.94 log2 enrichment (interaction score).

As for “GGCUAGAACUAGUGGAUCCCCCGGCGCCCGGCGGCUCGAGCCCGGGUAAGUGUUAAUAGUCUGCAUGCCGCCGGGCGCCAUGCCUGCAGGUCGACUCUAGAAAACAUG”, the binding signal in the assay with PUM1 PUF domain R5-GAR is 2.98 log2 enrichment (interaction score).

(Values after paper PMC8384837, “Expanding the binding specificity for RNA recognition by a PUF domain”.)
